Assay results reported in ChEMBL document CHEMBL3988442, “University of Dundee, Small-Polar-MMV Screening Library” (2021).
For some assays here: Potency and affinity values are given separately.

Columns and labels:
Parameters in all cases: scale not given: direction of the effect not stated beside the values
[1] = target: Protein translocase subunit SecA (Escherichia coli (strain K12)) (UniProt P10408); experiment: Assay to Identify E. coli SecA ATPase Inhibitors; assay type: functional; conditions: 30 µM
[2] = target: T1, Ubiquitin-activating enzyme e1, putative (Leishmania donovani (strain BPK282A1)) (UniProt E9BSI1); experiment: Leishmania donovani Ubiquitin Activating Enzyme (LdE1); assay type: functional; conditions: 30 µM
T1 sequence (whole entry): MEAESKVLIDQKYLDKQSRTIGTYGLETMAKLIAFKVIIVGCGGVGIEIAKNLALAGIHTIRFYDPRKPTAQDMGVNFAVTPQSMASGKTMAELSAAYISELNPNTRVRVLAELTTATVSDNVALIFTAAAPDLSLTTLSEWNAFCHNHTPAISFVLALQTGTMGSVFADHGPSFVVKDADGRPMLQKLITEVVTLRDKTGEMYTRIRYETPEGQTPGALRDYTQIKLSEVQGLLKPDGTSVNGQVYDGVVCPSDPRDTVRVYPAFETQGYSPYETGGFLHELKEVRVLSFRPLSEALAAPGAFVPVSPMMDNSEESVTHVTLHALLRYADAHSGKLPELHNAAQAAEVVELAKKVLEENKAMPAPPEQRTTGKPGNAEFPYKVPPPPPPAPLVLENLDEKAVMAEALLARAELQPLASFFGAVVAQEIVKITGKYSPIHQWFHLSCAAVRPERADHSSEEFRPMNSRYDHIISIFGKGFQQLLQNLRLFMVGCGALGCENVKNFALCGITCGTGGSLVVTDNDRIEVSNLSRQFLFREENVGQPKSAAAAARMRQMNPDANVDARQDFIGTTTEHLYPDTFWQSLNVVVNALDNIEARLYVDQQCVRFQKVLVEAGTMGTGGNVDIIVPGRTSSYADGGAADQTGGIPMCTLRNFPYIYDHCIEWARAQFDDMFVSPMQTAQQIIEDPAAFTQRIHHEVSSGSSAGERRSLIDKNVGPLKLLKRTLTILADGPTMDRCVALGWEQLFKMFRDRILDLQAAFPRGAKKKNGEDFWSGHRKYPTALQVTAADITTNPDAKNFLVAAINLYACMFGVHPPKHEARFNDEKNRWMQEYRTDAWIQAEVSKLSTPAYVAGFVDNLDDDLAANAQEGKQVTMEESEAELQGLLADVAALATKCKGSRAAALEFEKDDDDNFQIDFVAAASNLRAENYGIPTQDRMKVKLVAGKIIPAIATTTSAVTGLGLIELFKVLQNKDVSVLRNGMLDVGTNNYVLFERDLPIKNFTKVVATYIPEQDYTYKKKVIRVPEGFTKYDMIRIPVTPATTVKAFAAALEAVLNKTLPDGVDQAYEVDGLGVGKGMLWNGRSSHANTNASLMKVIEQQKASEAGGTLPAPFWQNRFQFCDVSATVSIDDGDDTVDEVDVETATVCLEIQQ

[3] = target: AMP-activated protein kinase, AMPK (Homo sapiens) (UniProt P54646+O43741+P54619+Q9UGJ0+Q9Y478+Q13131+Q9UGI9); experiment: AMP-dependent Kinase enzyme assay. An in vitro enzyme assay that detects ADP turnover that is directly proportional to AMPK activity. This uses naive AMPK that is activated during the assay with MK-8722; assay type: functional; conditions: 30 µM
[4] = target: Sialic acid-binding Ig-like lectin 9 (Homo sapiens) (UniProt Q9Y336); experiment: Hs-Siglec9 ALPHAscreen SOP 20170721; conditions: 10 µM
Trypanosoma cruzi = experiment: Trypanosoma cruzi phosphomannomutase and mannose-1-phosphate guanylyltransferase assay; assay type: functional; conditions: 10 µM
[5] = target: T2, Arginase-2, mitochondrial (Homo sapiens) (UniProt P78540); experiment: in vitro enzyme assay to detect the production of urea directly proportional to the activity of Arginase II; assay type: functional; conditions: 33.3 µM; further: in the data most compounds retested in dose-response had high values
T2 sequence (whole entry): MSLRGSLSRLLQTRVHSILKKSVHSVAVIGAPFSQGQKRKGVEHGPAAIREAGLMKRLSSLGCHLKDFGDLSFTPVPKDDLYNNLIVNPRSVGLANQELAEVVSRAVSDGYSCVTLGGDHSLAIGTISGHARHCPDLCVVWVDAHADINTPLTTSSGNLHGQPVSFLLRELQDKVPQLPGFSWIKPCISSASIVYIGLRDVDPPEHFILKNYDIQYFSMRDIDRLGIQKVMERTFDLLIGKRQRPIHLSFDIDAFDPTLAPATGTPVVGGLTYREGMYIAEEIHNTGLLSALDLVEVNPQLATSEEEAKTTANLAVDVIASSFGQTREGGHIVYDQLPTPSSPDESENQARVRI

[6] = target: T3, Proteasome subunit beta (Trypanosoma cruzi) (UniProt O96673); experiment: Trypanosoma cruzi proteasome chymotrypsin-like activity (TcProtChymo) assay.; further: in the data most compounds retested in dose-response had high values; assay type: functional; conditions: 9.37 µM
T3 sequence (whole entry): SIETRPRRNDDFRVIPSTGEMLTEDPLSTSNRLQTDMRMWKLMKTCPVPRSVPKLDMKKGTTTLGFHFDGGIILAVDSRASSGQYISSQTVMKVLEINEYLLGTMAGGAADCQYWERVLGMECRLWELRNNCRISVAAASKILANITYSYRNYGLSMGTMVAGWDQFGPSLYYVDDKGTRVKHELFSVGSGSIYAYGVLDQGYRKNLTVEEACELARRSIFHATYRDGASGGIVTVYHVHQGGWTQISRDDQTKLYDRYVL

Homo sapiens = organism: Homo sapiens; experiment: To identify inhibition of the IFN signalling (Jak-Stat) pathway via expression of an eGFP reporter gene under the control of an IFN-stimulated response element (ISRE) containing MxA promoter.; assay type: functional; conditions: 30 µM
[7] = target: T4, Tyrosyl-tRNA synthetase, putative (Trypanosoma cruzi (strain CL Brener)) (UniProt Q4DSP6); experiment: Trypanosoma cruzi tyrosyl tRNA synthetase (TcYRS) _High Tyrosine SOP; assay type: functional; conditions: 30 µM; further: in the data most compounds retested in dose-response had high values
T4 sequence (whole entry): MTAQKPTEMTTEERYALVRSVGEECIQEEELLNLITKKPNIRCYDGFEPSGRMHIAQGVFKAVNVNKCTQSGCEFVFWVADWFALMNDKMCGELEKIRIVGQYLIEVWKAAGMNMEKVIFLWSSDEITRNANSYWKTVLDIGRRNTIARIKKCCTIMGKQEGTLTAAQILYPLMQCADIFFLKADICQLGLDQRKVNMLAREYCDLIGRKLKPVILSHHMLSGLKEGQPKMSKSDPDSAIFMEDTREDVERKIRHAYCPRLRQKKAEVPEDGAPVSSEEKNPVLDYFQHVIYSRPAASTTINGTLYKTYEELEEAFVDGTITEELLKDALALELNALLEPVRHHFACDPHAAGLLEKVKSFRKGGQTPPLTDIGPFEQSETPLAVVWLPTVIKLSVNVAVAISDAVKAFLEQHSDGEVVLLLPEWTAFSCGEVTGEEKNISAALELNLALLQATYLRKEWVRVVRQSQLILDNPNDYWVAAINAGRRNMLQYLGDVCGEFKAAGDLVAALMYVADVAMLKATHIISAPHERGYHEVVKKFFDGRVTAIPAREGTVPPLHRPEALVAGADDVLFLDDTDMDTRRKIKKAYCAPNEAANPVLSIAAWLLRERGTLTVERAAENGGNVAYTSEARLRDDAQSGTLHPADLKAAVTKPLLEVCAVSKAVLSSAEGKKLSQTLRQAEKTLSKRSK

[8] = target: T4, Tyrosyl-tRNA synthetase, putative (Trypanosoma cruzi (strain CL Brener)); experiment: Trypanosoma cruzi tyrosyl tRNA synthetase (TcYRS) SOP; assay type: functional; conditions: 30 µM
[9] = target: Chromo domain-containing protein 1 (Saccharomyces cerevisiae (strain ATCC 204508 / S288c) (Baker's yeast)) (UniProt P32657); experiment: ScCHD-1 Enzyme Inhibition Assay; assay type: functional; conditions: 30 µM; further: in the data most compounds retested in dose-response had high values
Sequence of Chromo domain-containing protein 1 (Saccharomyces cerevisiae (strain ATCC 204508 / S288c) (Baker's yeast)) (P32657 whole entry, the tested form may be a part): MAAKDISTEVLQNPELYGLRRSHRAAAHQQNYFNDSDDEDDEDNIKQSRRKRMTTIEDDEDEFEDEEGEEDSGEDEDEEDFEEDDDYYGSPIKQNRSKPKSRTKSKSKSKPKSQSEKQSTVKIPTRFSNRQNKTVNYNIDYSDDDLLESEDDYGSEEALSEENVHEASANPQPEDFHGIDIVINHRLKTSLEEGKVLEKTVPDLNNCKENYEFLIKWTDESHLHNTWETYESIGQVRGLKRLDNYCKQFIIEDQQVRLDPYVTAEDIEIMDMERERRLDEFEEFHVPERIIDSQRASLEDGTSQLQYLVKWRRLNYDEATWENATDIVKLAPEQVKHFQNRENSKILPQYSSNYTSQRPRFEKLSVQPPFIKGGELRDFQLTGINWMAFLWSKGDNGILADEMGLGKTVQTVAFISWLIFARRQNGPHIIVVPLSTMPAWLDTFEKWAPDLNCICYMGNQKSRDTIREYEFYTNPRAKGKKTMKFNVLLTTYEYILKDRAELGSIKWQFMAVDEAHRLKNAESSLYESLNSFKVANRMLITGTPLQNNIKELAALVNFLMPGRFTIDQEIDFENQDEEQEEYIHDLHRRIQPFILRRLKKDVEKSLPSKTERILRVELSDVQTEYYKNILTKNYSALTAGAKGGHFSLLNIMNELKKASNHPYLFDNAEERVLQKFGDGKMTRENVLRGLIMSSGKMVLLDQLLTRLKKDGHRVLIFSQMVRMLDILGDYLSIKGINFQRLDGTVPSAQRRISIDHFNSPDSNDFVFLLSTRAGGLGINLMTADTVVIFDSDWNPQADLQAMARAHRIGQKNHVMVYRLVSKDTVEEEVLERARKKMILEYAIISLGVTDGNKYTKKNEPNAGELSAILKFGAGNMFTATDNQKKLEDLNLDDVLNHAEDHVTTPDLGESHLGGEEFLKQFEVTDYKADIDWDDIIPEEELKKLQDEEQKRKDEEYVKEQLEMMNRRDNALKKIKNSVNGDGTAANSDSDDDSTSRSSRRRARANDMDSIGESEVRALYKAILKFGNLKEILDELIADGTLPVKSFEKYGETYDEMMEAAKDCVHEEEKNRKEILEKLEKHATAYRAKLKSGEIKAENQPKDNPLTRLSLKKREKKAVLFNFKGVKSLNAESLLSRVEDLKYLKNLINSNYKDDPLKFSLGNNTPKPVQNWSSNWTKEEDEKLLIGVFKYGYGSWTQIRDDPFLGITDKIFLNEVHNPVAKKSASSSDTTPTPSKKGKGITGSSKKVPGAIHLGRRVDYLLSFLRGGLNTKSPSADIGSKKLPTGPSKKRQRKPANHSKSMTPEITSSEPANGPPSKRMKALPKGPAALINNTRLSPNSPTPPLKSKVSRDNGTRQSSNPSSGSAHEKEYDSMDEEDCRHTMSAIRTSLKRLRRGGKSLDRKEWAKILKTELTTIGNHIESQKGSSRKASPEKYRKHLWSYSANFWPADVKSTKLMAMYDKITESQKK

Sequence of Sialic acid-binding Ig-like lectin 9 (Homo sapiens) (Q9Y336 whole entry): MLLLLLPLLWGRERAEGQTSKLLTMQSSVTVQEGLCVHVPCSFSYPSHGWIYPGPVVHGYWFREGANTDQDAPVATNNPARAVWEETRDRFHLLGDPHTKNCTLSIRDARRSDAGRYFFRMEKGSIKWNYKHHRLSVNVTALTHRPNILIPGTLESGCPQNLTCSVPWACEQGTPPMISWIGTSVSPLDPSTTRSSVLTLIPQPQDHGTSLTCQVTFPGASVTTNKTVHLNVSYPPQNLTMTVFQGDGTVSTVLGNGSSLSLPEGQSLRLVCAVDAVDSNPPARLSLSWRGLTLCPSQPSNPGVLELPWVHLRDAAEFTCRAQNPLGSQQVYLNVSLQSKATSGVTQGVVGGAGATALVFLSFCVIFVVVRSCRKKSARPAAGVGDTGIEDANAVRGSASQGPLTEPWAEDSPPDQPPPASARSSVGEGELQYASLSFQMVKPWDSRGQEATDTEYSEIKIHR
Sequence of Protein translocase subunit SecA (Escherichia coli (strain K12)) (P10408 whole entry): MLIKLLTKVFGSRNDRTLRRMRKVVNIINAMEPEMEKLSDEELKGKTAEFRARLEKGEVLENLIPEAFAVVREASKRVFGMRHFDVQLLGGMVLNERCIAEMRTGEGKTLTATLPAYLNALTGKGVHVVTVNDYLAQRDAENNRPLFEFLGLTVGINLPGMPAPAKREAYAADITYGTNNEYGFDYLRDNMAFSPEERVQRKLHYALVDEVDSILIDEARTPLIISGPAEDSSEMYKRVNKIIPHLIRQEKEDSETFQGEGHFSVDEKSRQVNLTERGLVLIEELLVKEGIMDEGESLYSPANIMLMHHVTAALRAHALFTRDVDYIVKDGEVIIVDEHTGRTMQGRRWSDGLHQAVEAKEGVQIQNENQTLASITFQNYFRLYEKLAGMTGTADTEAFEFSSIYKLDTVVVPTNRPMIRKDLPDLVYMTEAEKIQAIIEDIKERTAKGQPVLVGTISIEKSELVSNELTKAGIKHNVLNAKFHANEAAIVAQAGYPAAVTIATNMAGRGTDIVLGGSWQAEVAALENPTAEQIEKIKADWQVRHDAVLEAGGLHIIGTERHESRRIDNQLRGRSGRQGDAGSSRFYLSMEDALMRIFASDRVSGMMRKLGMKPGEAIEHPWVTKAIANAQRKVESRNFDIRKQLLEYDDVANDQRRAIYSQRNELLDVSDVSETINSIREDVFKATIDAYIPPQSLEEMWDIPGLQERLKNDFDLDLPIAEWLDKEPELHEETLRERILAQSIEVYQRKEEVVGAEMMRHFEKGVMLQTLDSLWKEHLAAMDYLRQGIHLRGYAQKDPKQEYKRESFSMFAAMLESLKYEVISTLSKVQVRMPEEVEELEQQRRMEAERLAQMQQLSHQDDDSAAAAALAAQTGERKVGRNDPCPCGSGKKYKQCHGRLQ

| SMILES | Percent Effect [1] | Percent Effect [2] | Percent Effect [3] | Percent Effect [4] | Percent Effect (Trypanosoma cruzi) | Percent Effect [5] | Percent Effect [6] | Percent Effect (Homo sapiens) | Percent Effect [7] | Percent Effect [8] | Percent Effect [9] |
| --- | --- | --- | --- | --- | --- | --- | --- | --- | --- | --- | --- |
| O=c1oc(-c2ccc(F)cc2)nn1CN1CCN(C2CCCC2)CC1 | -3.25% | 18.2% | 2.12% | -0.647% | -2.25% | -3.56% | 7.6% | -3.58% | 9.71% | 19.5% | -6.38% |
| CCc1n[nH]c(C2CN(C(=O)c3cnc(C)s3)CCO2)n1 (configuration not stated) | -5.53% | 12.7% | -5.15% | 12.5% | 5% | -1.9% | -3.03% | -0.688% | 3.45% | 8.86% | -5.66% |
| CC(=O)Nc1nc(C(=O)N2CCCC(n3nc(C)cc3C)C2)cs1 (configuration not stated) | -5.42% | 0% | 5.38% | -3.57% | -5.13% | -1.8% | -7.02% | -2.38% | -2.46% | -11.1% | 5.41% |
| CCS(=O)(=O)N1CCc2c(CN(C)Cc3ccco3)cncc2C1 | -1.78% | -2.67% | 2.28% | 4.22% | -3.86% | -1.61% | 11.3% | -0.516% | -2.08% | 5% | -3.58% |
| CCCc1nnsc1C(=O)NCC1CCN(S(C)(=O)=O)CC1 | -4.49% | 16.4% | -9.31% | 9.94% | 1.57% | 0.455% | 20.1% | 9.73% | 7.53% | 17.5% | -6.78% |
| CNc1nc(CNC(=O)Nc2cccc(F)c2C)cs1 | -0.623% | -2.63% | -1.93% | 5.4% | -1.32% | 1.15% | 5.18% | 8.24% | 1.47% | -2.44% | 5.82% |
| Cc1cccc(N2CCC(NC(=O)CCCc3cccs3)CC2)n1 | -3.35% | 11% | 0.158% | 5.32% | 5.49% | 6.82% | 9.94% | 4.54% | 5.38% | 12.5% | 2.88% |
| Cc1ccccc1CSc1nc(N)cc(N2CC[C@@H](O)C2)n1 | -5.3% | 16.2% | -11.2% | 22.8% | 7.33% | -3.23% | 11.4% | 28.7% | 20.4% | 30.9% | -7.45% |
| CN1CCN(Cc2nnc(C3CCN(CC4CC4)CC3)n2C)CC1 | 0.271% | 8.22% | 4.92% | 1.71% | 3.13% | 7.27% | 13.3% | 22.3% | 8.6% | 17.5% | -3.38% |
| Cc1ccc(C2CSCCN2C(=O)c2ccsc2)o1 (configuration not stated) | -7.12% | 8.11% | 5.16% | 3.24% | -1.66% | 4.22% | 8.15% | -0.446% | 1.07% | 6.17% | -3.21% |
| Cc1ccsc1[C@@H]1CCN(C(=O)CCC(=O)N2CCCCCC2)C[C@H]1O | -3.23% | 6.94% | -7.07% | -3.16% | 1.46% | -1.32% | 4.91% | -6.38% | 5.26% | 10.3% | -2.41% |
| COCCN(C)CCN1CC2(CCN(C(=O)C3CCOC3)CC2)OC1=O (configuration not stated) | -4.65% | 18.2% | 9.58% | 7.65% | 5.21% | -12.4% | 23.1% | 6.21% | 7.53% | 18.5% | -7.01% |
| CC(C)c1noc(C(C)N2CCN(Cc3ccco3)CC2)n1 (configuration not stated) | -1.82% | -7.89% | -0.515% | 3.05% | 7.19% | -3.24% | 2.45% | -1.85% | 1.48% | 1.24% | 0.33% |
| Cc1ccccc1CN1CCC2(COCc3cnc(N(C)C)nc32)C1 (configuration not stated) | -1.75% | 2.74% | -2.35% | 15.2% | 8.73% | -2% | 8.65% | 19.6% | 9.38% | 13.6% | -2.3% |
| COCCN1C(=O)[C@]2(CC[C@@H]3CN(C(=O)NCC(C)C)C[C@@H]32)N=C1C | 1.47% | 5.33% | -2.77% | -5% | 5.41% | -49.3% | 5.3% | -20.3% | 1.04% | 0% | -4.55% |
| COCCCC(=O)NS(=O)(=O)c1ccc2c(c1)OCCCO2 | -3.41% | 5.26% | -3.3% | 9.85% | -7.94% | 5.75% | -0.0846% | 0.992% | 0.493% | -1.24% | 4.1% |
| CN(C)c1ccc(CCNC(=O)C2CCC(=O)N(C3CCCC3)C2)cc1 (configuration not stated) | -4.96% | 8% | 1.17% | 1.11% | -2.04% | 1.56% | 13.1% | 1.03% | 2.73% | 11.1% | -5.65% |
| Cc1cn2c(n1)CCC(NC(=O)CCC(F)(F)F)C2 (configuration not stated) | -7.86% | -7.89% | -7.17% | 16.2% | 5.51% | 0.36% | 3.64% | -6.31% | 3.45% | 16.1% | -6.39% |
| CCCN1CCC(N(Cc2ncc(C)o2)C(C)=O)C1 (configuration not stated) | -6.17% | 0% | -14.9% | 26.2% | 2.05% | -0.744% | 22.6% | 1.11% | 3.23% | 1.24% | -1.33% |
| Cc1ccc(N2CCCC(NCC(=O)Nc3cc(C)no3)C2)nn1 (configuration not stated) | -1.36% | 13.9% | -2.91% | -5.54% | -3.59% | 0.215% | 13% | 17.8% | 1.04% | 7.59% | -23.2% |
| CC(C)NC(=O)N1CCc2ncc(CN3CCOCC3)n2CC1 | 1.23% | 0% | 6.6% | 1.59% | -4.2% | 0.319% | 14% | 4.62% | 3.24% | 7.69% | 1.69% |
| O=C(c1ccc2c(c1)OCO2)N1CCC[C@]2(C[C@H](OCC3CC3)CO2)C1 | -3.85% | 13.3% | 10.8% | -11.4% | 0.197% | 2.56% | 5.37% | 6.01% | 8.51% | 14.1% | -8.25% |
